# Measured values reported in PubChem BioAssay (NCATS).
# Inconclusive results are not listed. Entries that show only a call come without a potency. Calls of active or inactive are those of the source. Calls come from the whole dose curve; as a rule, active = well fitted curve in the direction sought with a large enough effect; inconclusive = small, poorly fitted or top-dose-only effect, or another doubt; inactive = no such curve, though single readings can be large; an effect the other way counts as inactive or inconclusive.
# Columns and labels:
# [1] = target: Aldehyde dehydrogenase, mitochondrial (Homo sapiens) (UniProt P05091); assay: qHTS for Inhibitors of the Aldehyde Dehydrogenase Family (ALDH2) Primary screen (AID 2061308); note: nearly all actives have a fitted effect of over 55% in size
# [2] = target: Retinaldehyde dehydrogenase 3 (Homo sapiens) (UniProt P47895); assay: qHTS for Inhibitors of the Aldehyde Dehydrogenase Family (ALDH1A3) Primary screen (AID 2061315)
Structure (SMILES),Potency [1],Potency [2]
O=C(Nc1ccccn1)c1sc2ccccc2c1Cl,inactive,inactive
CCOc1ccc(CCNC(=O)c2ccc3ccccc3n2)cc1OCC,inactive,inactive
CC(C)(C)OC(=O)NCc1nnc(-c2cc3ccccc3[nH]2)s1,inactive,inactive
CN(C)C/C=C/C(=O)Nc1cccc(C(=O)Nc2ccc(Nc3nccc(-c4cccnc4)n3)cc2)c1,inactive,inactive
CNc1oc(-c2ccc(Cl)c(Cl)c2)nc1C#N,inactive,inactive
COc1cccc(-c2ccc3ncnc(NCc4cccc(C)c4)c3c2)c1,inactive,inactive
CN(Cc1ccco1)c1ncnc2ccc(-c3ccc4c(c3)OCO4)cc12,inactive,inactive
FC(F)(F)c1ccccc1-c1nc(NCc2ccccc2)c2ccccc2n1,inactive,inactive
O=C1CCCC2=C1C(c1[nH]ncc1Cl)NC(=NCCc1ccc(O)cc1)N2 (stereo not given),inactive,inactive
O=C([C@H](Cc1ccc(O[S+](=O)([O-])c2cccc3cnccc23)cc1)N[S+](=O)([O-])c1cccc2cnccc12)N1CCN(Cc2ccccc2)CC1,inactive,inactive
Cc1ccc([S+](=O)([O-])n2cc(Cc3ccc(-c4ccccc4)cc3)c3ccccc32)cc1,inactive,inactive
Cc1ccc(OCCn2c(CCNC(=O)c3ccc(C(F)(F)F)cc3)nc3ccccc32)cc1,inactive,inactive
Cc1cnc(-c2ccccc2C(C)C)nc1NCC1CCN(c2cnccn2)CC1,inactive,inactive
C=C1C(=O)OC2C1CCC1(C)C(O)CCC(=C)C21 (stereo not given),inactive,inactive
Cc1ccc(S(=O)(=O)Nc2ccc(C(=O)Nc3nc(-c4ccc(Cl)cc4)cs3)cc2)cc1,inactive,inactive
